Measurements taken from ChEMBL document CHEMBL4513216, “Probing the Open Global Health Chemical Diversity Library for Multistage-Active Starting Points for Next-Generation Antimalarials” (ACS Infect Dis, 2020).
The whole screen tested about 65,000 compounds, of which about 2,100 (3.2%) showed an effect of 50% or more. The median lay at about -52%. The sample holds strong results, similar compounds and a random draw of the others, so the mix is not that of the screen.

test system: Plasmodium falciparum; assay: Screen against P. falciparum Asexual Blood Stage (ABS), at 5uM; format: functional, Dd2; conditions: tested at 5 uM

Compound | INHIBITION
COc1ncccc1CN1C[C@@H]2OCCN(CCN(C)C)[C@@H]2C1 | -3.36%
COCCN1CCC12CCN(C(=O)Cc1cccs1)C2 (configuration not stated) | -9.04%
CCCc1nc(CNC(C)Cn2cccn2)cs1 (configuration not stated) | -91.5%
Cc1n[nH]cc1CNC1(c2ccc(F)cc2)CCCC1 | 83.4%
N#Cc1ccc(N2CCC(OC3CCOCC3)CC2)cc1Cl | -184%
Cc1cnc(NCCc2c[nH]cn2)nc1-c1ccnn1C | -84%
CS(=O)(=O)NC[C@H]1OC[C@@H]2CN(Cc3cccnc3)CC[C@@H]21 | -58.6%
COCCO[C@@H]1C[C@H]2CN(C(=O)c3ccc(C)nc3)CCN2C1 | -15.2%
Nc1nc2c(c(N3CCCC(c4nnc5ccccn45)C3)n1)CCNC2 (configuration not stated) | 84.8%
O=C(NC[C@H]1C[C@@H]2CCN1C[C@@H]2CN1CCCCC1)c1ccco1 | -92.2%
Clc1cccc(N[C@H]2CCCN[C@H]2Cc2ccccc2)c1 | 92.8%
Cn1cc(CN2CC[C@H]3[C@H]2CC(=O)N3Cc2ccncc2)cn1 | -2.65%
Cc1cc(C)c2cc(CNCc3ccco3)c3nn(C)c(=O)n3c2c1 | 75.5%
Cc1cnn(CCNCc2csc(-c3ncccn3)n2)c1 | 71.5%
Cn1cnc(S(=O)(=O)N2C[C@H]3CN(Cc4ccccn4)C[C@H]3C2)c1 | -85.5%
Clc1cncc(N2CCN(Cc3ccon3)CC2)n1 | -51.3%
O=C(NCc1ccncc1)C1=NOC2(CCCNC2)C1 (configuration not stated) | -6.12%
COCCn1c(C(=O)NC(C(N)=O)C(C)C)cc2ccccc21 (configuration not stated) | -92%
COCC(=O)N1CCC2(CCN(Cc3cccnc3)C2)CC1 | -7.11%
CO[C@H]1CN(CC2CC2)[C@@H]2CCCO[C@H]12 | 7.3%
c1ccn2c(C3CCCN(c4ncnc5c4CCNC5)C3)nnc2c1 (configuration not stated) | 76.2%
O=C1N(c2cccnc2)CCC12CCCN(Cc1ccco1)C2 (configuration not stated) | -5.52%
Cc1noc(C)c1CN1C[C@@H]2CN(C(=O)c3cnccn3)C[C@@H]2C1 | -43.4%
COc1nc(N2CCNCC2)ncc1Br | 23.8%
Cc1ccc(CN2C[C@@H]3CN(c4ncccn4)C[C@@H]3C2)cc1 | -62.8%
Cn1cc(CN2C[C@H]3CCC[C@@]3(COc3ccccn3)C2)cn1 | 66.1%

Compound | INHIBITION
Cc1cnn(CCNCc2csc(-c3ccsc3)n2)c1 | 72.3%
Cn1cc(CN2C[C@H]3CCC[C@@]3(COc3cccnc3)C2)cn1 | 17.2%
Cc1nc(CC(=O)N2CCN(CCOc3ccccc3)CC2)cs1 | -22.5%
Cc1cc(Cc2ccc(F)cc2)cc(C2CCCNC2)n1 (configuration not stated) | 73.9%
CCc1cnc(N2CC3(CCN(Cc4ccsc4)C3)C2)nc1 | -19.4%
Cc1ccnc(CC(C)N(C)Cc2ccc3c(c2)OCCO3)c1 (configuration not stated) | -56.5%
Oc1ccc(Cl)cc1CNCc1cccc(C(F)(F)F)c1 | 89%
O=C(c1cccc(F)c1)N1C[C@H]2CN(Cc3ccccn3)C[C@H]2C1 | 0.82%
CO[C@H]1CCN(c2ncc(F)cn2)[C@@H]2CN(Cc3ccco3)C[C@H]12 | 63.7%
COc1ccccc1COCC(O)CN1CC(n2cccn2)C1 (configuration not stated) | 78.9%
Cc1ncc(CN2CCC3(CCCN(CC4CCC4)C3)C2)cn1 (configuration not stated) | -45.2%
Cc1cc(O)nc(C2CCCNC2)n1 (configuration not stated) | -1.25%
Cc1noc(C)c1CN1C[C@H]2CN(Cc3cccc(F)c3)C[C@H]2C1 | 55.4%
c1ccc(OC[C@]23COC[C@H]2CN(Cc2ccoc2)C3)nc1 | 15.8%
CN(Cc1ccco1)C[C@H]1OC[C@@H]2CCN(Cc3ccccn3)C[C@@H]21 | 71.1%
O=C(N[C@H]1CN(Cc2cccs2)[C@@H]2CCCO[C@H]12)c1cccnc1 | -57.9%
O=C(C1CC1)N1CCc2c(ncnc2N2CCN3CCCC3C2)C1 (configuration not stated) | -21.1%
O=C1CSC(c2ccc(O)cc2)c2sccc2N1 (configuration not stated) | -74.5%
Cc1nc(C2(NCc3ccc(C#N)cc3F)CCCCC2)no1 | -32.3%
CCN1CCN(CC(O)c2cc(Cl)ccc2Cl)CC1 (configuration not stated) | 77%
CN(C)CCN(C)C(=O)Cc1ccc2c(c1)OCCO2 | -12.9%
Cc1ccc(CN2C[C@@H]3CCN(Cc4cccnc4)C(=O)[C@H]3C2)s1 | -93.5%
CN(C)CCN1CCC2[C@@H]1CCN2Cc1ccc2c(c1)OCO2 (some centres not stated) | 72.5%
NC1(c2nc(C(F)(F)F)cc(=O)[nH]2)CCCC1 | -131%
O=C(NC1CCC1)[C@@H]1C[C@@H]2CCN(Cc3ccncc3)C[C@H]2O1 | -70.1%
O=C1NC2(CCNCC2)CC1c1cccnc1 (configuration not stated) | -11.2%
